55 compounds from PubChem BioAssay AID463173 (ICCB-Longwood Screening Facility, Harvard Medical School, 2010) can be followed below.

Hit rate of the full screen: of about 52,000 compounds, about 4,300 (8.3%) were called active. The sample as a whole holds a higher share of actives than the screen did. Unmarked numbers belong to inactive results. Cut-off read from the data, not from the text of the source: active = survival mostly below about 52% (no sharp cut-off); inactive = mostly above about 56%.

The test deals with DeltatarO mutant. Put plainly: S. aureus survival, RN4220 and DeltatarO strains – OD600, teichoic acid synthesis inhibitors, primary screen (AID 463173). As to conditions: S. aureus RN4220 wild type/DeltatarO growth, OD600, 18 h, active compounds read low, screened at 18.75 µg/mL (by protocol).
In the case of `Cc1ccc(CNCC(C)O)s1` (stereo not given), the survival was 73%. Turning to `COc1ccccc1C(=O)Nc1ccc(NC(=O)c2cccs2)cc1`, the survival is 51%. Consider `CCC(=O)N1CCc2cc(Br)cc(S(=O)(=O)N3CCC(C(=O)Nc4cccc(C)c4)CC3)c21`, for which the survival was 80%. Under `Cc1ccc(CNC(=O)c2c(-c3ccccc3F)noc2C)o1` stands 89%; under `CCOC(=O)c1ccc(Nc2nc3nonc3nc2NCc2ccco2)cc1`, 5% (active); under `O=C(c1ccc2c(Cl)c3c(nc2c1)CCCC3)N1CCN(c2ccccc2)CC1`, 20% (active). Under `Clc1cccc(CNc2ncnc3c2nc2n3CCCC2)c1` stands 88%; under `CC(C)CNS(=O)(=O)c1ccc(S(=O)(=O)N2CCCC(C(=O)NC3CCCCC3)C2)cc1` (stereo not given), 75%; under `COc1ccc(-c2noc(COc3ccc(Br)cc3C)n2)cc1OC`, 33% (active). Under `CCN(c1cccc(C)c1)S(=O)(=O)c1cc2c(cc1C)n(C)c(=O)c(=O)n2C` stands 85%; under `CC(C)(C)c1ccc(CSc2n[nH]c(=O)[nH]c2=O)cc1`, 98%; under `Cc1ccc(C)c(NC(=O)C(=O)NCCc2csc3nc(-c4ccccc4C)nn23)c1`, 109%. Turning to `CCOc1ccc(S(=O)(=O)N(CC(=O)Nc2ccc(OC)c(Cl)c2)c2ccccc2)cc1`, the survival was 75%. Under `COc1ccc(Cn2c(C(=O)O)c(CNCCc3ccccc3Cl)c3ccc(C)cc32)cc1` stands 80%; under `Cc1ccc(NS(=O)(=O)c2ccc3c(c2)[C@H]2C=CC[C@H]2[C@@H](c2ccc(F)cc2)N3)cc1C`, 58%; under `COCCNC(=O)CSc1nc2cc3c(cc2c(=O)n1CCCC(=O)NCc1ccc(OC)cc1)OCO3`, 84%. As to `O=C(Cc1ccc(F)cc1)NCCc1csc2nc(-c3ccc(Cl)cc3)nn12`, the survival was 95%. Under `C=CCNC(=O)CN1CCC(n2nnc3cc(C(F)(F)F)ccc32)CC1` stands 79%.

Regarding `CCC(=O)N1CCc2cc(S(=O)(=O)NC(Cc3ccccc3)C(=O)O)ccc21` (stereo not given), the survival is 25% (active).

Regarding `CC(C)Oc1ccc(CNC(=O)Nc2ccc3c(c2)N(C)C(=O)c2ccccc2S3)cc1`, the survival was 94%. For the compound `Cc1ccc(OCCSc2nc(-c3ccccc3C)nc3cc(=O)[nH]n23)cc1Cl`, the survival is 106%.

For `Cc1cccc(NS(=O)(=O)c2ccc3c(c2)CCCN3C(=O)C2CCC2)c1C`, the survival is 107%. The figure for `COc1cc(OC)c(Nc2c3c(nc4nc(-c5cccs5)nn24)CCCC3)cc1Cl` is 89%.

On to `CCOC(=O)COc1ccc(/C=C(\C#N)c2nc3ccc(C)cc3[nH]2)cc1OC`, for which the survival is 43% (active). The figure for `Oc1cc2ccsc2c2ccccc12` is 9% (active). The figure for `Cc1ccc(-n2nc3c(N4CCC(C(=O)N5CCCCC5)CC4)nnc(C)c3c2C)cc1` is 85%; for `CC(=O)Nc1ccc(-c2cn(CC(=O)NN)cn2)cc1` it is 111%.

Turning to `Cc1ccccc1NC(=O)c1sc2nc(-c3cc4ccccc4oc3=O)[nH]c(=O)c2c1C`, the survival was 52%. Under `CCc1c(C)c2ccc(O)c(CN3CCN(c4cc(Cl)ccc4C)CC3)c2oc1=O` stands 54%. The figure for `CCS(=O)(=O)N1CC(=O)N(c2ccc(C)c(C)c2)C(C)(C(=O)NC2CCCCC2)C1` (stereo not given) is 87%. Under `CCOC(=O)c1cccc(NC(=O)COc2ccc3c(C)cc(=O)oc3c2)c1` stands 70%; under `CCOC(=O)c1ccc(NC(=O)CSc2cc(-c3ccccc3)nc(C)n2)cc1`, 40% (active).

For the compound `CC(Oc1ccccc1F)C(=O)N1CCC(c2nc3ccccc3o2)CC1` (stereo not given), the survival is -1% (active).

As for `COc1ccccc1C(=O)N1CCC(c2c[nH]c3ccccc23)(c2c[nH]c3ccccc23)CC1`, the survival was 98%.

For the compound `CC(C)c1nnc(NC(=O)c2nc(SCc3ccc(F)cc3)ncc2Cl)s1`, the survival is 24% (active). Take `Nc1nonc1C(=O)NCCNCc1cccc(Cl)c1Cl`: the survival is 65%. Under `O/N=C1\CCCc2nnc3c(c21)CCCC3` stands 101%; under `CCOC(=O)c1ccc(NC(=O)c2c(NC(C)=O)sc3c2CCC(C)C3)cc1` (stereo not given), 47%; under `CCOC(=O)c1cc2c(=O)n3ccccc3nc2n(CC(C)C)c1=NC(=O)c1c(-c2c(F)cccc2Cl)noc1C`, 165%. Under `COc1ccc(S(=O)(=O)Nc2ccc3oc4c(c3c2)C(=O)CC(C)(C)C4)cc1` stands 159%; under `Cn1c(=O)c2c(nc(SCC(=O)Nc3ccc(F)cc3F)n2Cc2ccccc2)n(C)c1=O`, 135%; under `COc1ccc(CNC(=O)c2ccc(Cn3c(=O)c4cccn4c4cccnc43)cc2)c(OC)c1`, 58% (active). The figure for `CCN(C(=O)c1cn(CC(C)C)c(=O)c2cc(OC)c(OC)cc12)c1cc(OC)ccc1OC` is 55%; for `COc1ccc(-c2noc(-c3nnn(-c4cc(C)ccc4C)c3N)n2)cc1` it is 81%. With `COc1cc(NC(=O)CSc2ccc(-c3sc(C)nc3C)nn2)cc(OC)c1`, the survival was 6% (active).

As for `CC1=C(c2ccc(C)c(C)c2)S(=O)(=O)N=C1N1CCC(C(=O)NC(C)c2ccccc2)CC1` (stereo not given), the survival is 84%.

Regarding `Cc1ccc(OCC(=O)NCC2(N(C)C)CCCCC2)cc1C`, the survival is 83%. Under `CCN1CCN(Cc2c(O)ccc3oc(C)c(C(=O)Nc4ccc(OC)cc4)c23)CC1` stands 78%; under `CCOc1ccc(-c2nnc(SCC(=O)NC3CCCCC3)nc2-c2ccc(OCC)c(OC)c2)cc1OC`, 78%; under `Cc1cc(C)c2c(=O)cc(CSCC(=O)Nc3ccccc3Cl)[nH]c2c1`, 90%.

As for `O=C(COc1ccccc1)Nc1ccccc1OCc1cc(=O)n2ccccc2n1`, the survival is 78%. The figure for `COc1ccc(C(=O)NCc2ccc3c(c2)CCN3C(=O)c2ccccc2)cc1` is 84%; for `CCOc1ccc(S(=O)(=O)NCCc2sc(-c3ccc(C)cc3)nc2C)cc1` it is 102%. The figure for `COc1ccc(C(=O)NC2CC(=O)N(c3ccc4c(c3)OCCO4)C2)cc1` (stereo not given) is 100%; for `CC(C)(C)NS(=O)(=O)c1ccc2oc3ccc(S(=O)(=O)NC(C)(C)C)cc3c2c1` it is 86%.
